Measurements taken from ChEMBL document CHEMBL3988442, “University of Dundee, Small-Polar-MMV Screening Library” (2021).
Values joined by “and” are separate entries in the source; they are usually repeats but may differ in a detail not shown here. Equal entries are not always repeated. For part of these data: Measured potencies and affinities stand elsewhere.

What was measured:
Parameters in all cases: scale not given: direction of the effect not stated beside the values
[1] = target: Protein translocase subunit SecA (Escherichia coli (strain K12)) (UniProt P10408); assay: Assay to Identify E. coli SecA ATPase Inhibitors; type: functional; settings: 30 µM
[2] = target: T1, Ubiquitin-activating enzyme e1, putative (Leishmania donovani (strain BPK282A1)) (UniProt E9BSI1); assay: Leishmania donovani Ubiquitin Activating Enzyme (LdE1); type: functional; settings: 30 µM
T1 sequence (whole entry): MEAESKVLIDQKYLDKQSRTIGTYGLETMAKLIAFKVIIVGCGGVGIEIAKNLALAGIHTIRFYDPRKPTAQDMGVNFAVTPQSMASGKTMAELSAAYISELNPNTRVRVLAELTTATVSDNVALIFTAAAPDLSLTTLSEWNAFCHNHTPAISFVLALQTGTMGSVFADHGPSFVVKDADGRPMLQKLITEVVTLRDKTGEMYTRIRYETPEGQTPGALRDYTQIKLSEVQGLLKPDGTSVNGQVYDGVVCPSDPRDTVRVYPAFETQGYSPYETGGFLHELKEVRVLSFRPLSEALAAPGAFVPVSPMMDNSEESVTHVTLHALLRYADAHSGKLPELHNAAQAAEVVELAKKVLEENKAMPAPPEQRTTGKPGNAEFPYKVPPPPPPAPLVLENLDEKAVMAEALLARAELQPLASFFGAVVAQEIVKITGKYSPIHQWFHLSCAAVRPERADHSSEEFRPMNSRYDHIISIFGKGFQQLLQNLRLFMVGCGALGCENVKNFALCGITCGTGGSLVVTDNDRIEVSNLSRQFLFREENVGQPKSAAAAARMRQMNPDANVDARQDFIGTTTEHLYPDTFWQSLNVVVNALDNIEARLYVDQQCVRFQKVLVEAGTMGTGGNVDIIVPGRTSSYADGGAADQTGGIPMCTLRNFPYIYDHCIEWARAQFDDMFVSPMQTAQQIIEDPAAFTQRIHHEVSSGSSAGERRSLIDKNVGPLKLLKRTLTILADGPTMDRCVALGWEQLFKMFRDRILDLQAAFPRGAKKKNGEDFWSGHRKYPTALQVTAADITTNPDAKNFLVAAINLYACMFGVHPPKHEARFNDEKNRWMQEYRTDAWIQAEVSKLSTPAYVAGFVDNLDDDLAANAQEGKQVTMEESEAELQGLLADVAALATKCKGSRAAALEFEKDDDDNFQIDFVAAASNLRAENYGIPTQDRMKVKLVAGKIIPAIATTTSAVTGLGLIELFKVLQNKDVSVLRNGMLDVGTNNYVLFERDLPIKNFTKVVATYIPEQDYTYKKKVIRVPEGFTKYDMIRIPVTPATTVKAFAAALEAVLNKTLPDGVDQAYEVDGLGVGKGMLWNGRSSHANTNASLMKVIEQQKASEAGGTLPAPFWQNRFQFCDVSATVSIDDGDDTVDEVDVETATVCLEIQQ

[3] = target: AMP-activated protein kinase, AMPK (Homo sapiens) (UniProt P54646+O43741+P54619+Q9UGJ0+Q9Y478+Q13131+Q9UGI9); assay: AMP-dependent Kinase enzyme assay. An in vitro enzyme assay that detects ADP turnover that is directly proportional to AMPK activity. This uses naive AMPK that is activated during the assay with MK-8722; type: functional; settings: 30 µM
[4] = target: Sialic acid-binding Ig-like lectin 9 (Homo sapiens) (UniProt Q9Y336); assay: Hs-Siglec9 ALPHAscreen SOP 20170721; settings: 10 µM
Trypanosoma cruzi = assay: Trypanosoma cruzi phosphomannomutase and mannose-1-phosphate guanylyltransferase assay; type: functional; settings: 10 µM
[5] = target: T2, Arginase-2, mitochondrial (Homo sapiens) (UniProt P78540); assay: in vitro enzyme assay to detect the production of urea directly proportional to the activity of Arginase II; type: functional; settings: 33.3 µM; further: in the data most compounds retested in dose-response had high values
T2 sequence (whole entry): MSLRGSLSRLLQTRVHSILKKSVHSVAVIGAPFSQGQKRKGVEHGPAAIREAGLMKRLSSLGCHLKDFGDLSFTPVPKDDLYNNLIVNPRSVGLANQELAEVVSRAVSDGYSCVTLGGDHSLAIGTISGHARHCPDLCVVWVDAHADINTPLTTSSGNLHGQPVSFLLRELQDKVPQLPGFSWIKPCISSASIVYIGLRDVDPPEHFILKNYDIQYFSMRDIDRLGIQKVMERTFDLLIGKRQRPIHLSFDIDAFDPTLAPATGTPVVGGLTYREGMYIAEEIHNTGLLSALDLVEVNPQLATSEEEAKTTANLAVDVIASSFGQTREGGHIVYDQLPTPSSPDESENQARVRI

[6] = target: T3, Proteasome subunit beta (Trypanosoma cruzi) (UniProt O96673); assay: Trypanosoma cruzi proteasome chymotrypsin-like activity (TcProtChymo) assay.; further: in the data most compounds retested in dose-response had high values; type: functional; settings: 9.37 µM
T3 sequence (whole entry): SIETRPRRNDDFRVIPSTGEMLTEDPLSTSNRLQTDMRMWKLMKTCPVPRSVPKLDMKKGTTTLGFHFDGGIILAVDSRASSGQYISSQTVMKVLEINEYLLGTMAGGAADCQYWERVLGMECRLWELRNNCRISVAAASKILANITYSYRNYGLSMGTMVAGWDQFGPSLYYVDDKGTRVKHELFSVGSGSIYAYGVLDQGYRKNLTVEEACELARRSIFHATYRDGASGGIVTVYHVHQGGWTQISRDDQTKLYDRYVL

Homo sapiens = species: Homo sapiens; assay: To identify inhibition of the IFN signalling (Jak-Stat) pathway via expression of an eGFP reporter gene under the control of an IFN-stimulated response element (ISRE) containing MxA promoter.; type: functional; settings: 30 µM
[7] = target: T4, Tyrosyl-tRNA synthetase, putative (Trypanosoma cruzi (strain CL Brener)) (UniProt Q4DSP6); assay: Trypanosoma cruzi tyrosyl tRNA synthetase (TcYRS) _High Tyrosine SOP; type: functional; settings: 30 µM; further: in the data most compounds retested in dose-response had high values
T4 sequence (whole entry): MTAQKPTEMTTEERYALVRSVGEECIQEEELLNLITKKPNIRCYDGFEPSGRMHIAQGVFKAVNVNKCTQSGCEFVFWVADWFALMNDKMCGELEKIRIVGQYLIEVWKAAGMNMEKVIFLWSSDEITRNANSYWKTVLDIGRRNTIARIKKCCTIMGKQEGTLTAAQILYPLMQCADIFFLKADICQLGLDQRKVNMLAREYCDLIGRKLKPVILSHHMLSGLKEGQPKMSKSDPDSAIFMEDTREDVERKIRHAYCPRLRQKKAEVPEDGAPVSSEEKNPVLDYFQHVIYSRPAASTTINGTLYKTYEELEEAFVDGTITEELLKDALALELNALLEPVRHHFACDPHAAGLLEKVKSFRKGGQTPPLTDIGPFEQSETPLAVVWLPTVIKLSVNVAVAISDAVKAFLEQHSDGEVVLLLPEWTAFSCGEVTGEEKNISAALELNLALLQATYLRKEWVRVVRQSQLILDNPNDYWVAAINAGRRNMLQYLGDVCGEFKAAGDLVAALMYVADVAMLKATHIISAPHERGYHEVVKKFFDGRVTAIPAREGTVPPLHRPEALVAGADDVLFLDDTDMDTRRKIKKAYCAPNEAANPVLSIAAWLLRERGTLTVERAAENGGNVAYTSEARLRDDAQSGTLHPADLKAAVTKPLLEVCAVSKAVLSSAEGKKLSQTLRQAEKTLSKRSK

[8] = target: T4, Tyrosyl-tRNA synthetase, putative (Trypanosoma cruzi (strain CL Brener)); assay: Trypanosoma cruzi tyrosyl tRNA synthetase (TcYRS) SOP; type: functional; settings: 30 µM
[9] = target: Chromo domain-containing protein 1 (Saccharomyces cerevisiae (strain ATCC 204508 / S288c) (Baker's yeast)) (UniProt P32657); assay: ScCHD-1 Enzyme Inhibition Assay; type: functional; settings: 30 µM; further: in the data most compounds retested in dose-response had high values
N/A = assay: Trypanosoma cruzi proteasome luciferase counter-screen; type: functional; settings: 9.37 µM

Chain of Protein translocase subunit SecA (Escherichia coli (strain K12)) (P10408 whole entry): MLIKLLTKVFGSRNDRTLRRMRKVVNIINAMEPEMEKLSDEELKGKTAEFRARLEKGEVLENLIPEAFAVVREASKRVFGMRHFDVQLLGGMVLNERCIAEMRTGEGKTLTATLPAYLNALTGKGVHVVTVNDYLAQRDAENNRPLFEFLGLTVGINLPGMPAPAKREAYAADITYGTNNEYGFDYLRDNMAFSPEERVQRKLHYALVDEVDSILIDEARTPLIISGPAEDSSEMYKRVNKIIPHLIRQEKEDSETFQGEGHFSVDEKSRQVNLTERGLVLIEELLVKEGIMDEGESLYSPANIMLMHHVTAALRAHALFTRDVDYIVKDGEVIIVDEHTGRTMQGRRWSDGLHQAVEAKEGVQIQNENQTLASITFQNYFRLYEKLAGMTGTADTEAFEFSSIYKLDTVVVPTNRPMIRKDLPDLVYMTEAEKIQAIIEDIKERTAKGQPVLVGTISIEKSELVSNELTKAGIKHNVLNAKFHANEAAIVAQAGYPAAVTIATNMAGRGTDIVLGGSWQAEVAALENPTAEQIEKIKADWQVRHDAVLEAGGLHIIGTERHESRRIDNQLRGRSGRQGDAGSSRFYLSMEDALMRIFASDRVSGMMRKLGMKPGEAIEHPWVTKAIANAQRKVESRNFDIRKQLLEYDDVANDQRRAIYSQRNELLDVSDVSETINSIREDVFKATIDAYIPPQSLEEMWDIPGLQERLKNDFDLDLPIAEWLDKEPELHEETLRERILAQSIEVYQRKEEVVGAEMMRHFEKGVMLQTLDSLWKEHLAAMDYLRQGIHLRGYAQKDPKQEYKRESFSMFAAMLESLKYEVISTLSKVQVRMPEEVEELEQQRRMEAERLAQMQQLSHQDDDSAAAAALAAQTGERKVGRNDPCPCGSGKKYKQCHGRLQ
Chain of Sialic acid-binding Ig-like lectin 9 (Homo sapiens) (Q9Y336 whole entry): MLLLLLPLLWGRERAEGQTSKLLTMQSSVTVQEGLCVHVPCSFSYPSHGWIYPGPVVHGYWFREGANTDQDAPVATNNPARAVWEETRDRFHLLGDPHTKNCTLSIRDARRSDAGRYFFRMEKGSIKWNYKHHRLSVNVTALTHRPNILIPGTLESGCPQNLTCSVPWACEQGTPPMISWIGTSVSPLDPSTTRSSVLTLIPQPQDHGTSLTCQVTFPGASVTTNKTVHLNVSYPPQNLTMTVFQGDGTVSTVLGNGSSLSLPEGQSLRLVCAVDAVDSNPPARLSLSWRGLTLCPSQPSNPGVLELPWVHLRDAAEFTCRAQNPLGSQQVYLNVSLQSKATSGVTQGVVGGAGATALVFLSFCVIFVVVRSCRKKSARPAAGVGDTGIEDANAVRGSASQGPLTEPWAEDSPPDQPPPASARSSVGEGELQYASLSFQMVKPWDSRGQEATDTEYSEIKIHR
Chain of Chromo domain-containing protein 1 (Saccharomyces cerevisiae (strain ATCC 204508 / S288c) (Baker's yeast)) (P32657 whole entry, the tested form may be a part): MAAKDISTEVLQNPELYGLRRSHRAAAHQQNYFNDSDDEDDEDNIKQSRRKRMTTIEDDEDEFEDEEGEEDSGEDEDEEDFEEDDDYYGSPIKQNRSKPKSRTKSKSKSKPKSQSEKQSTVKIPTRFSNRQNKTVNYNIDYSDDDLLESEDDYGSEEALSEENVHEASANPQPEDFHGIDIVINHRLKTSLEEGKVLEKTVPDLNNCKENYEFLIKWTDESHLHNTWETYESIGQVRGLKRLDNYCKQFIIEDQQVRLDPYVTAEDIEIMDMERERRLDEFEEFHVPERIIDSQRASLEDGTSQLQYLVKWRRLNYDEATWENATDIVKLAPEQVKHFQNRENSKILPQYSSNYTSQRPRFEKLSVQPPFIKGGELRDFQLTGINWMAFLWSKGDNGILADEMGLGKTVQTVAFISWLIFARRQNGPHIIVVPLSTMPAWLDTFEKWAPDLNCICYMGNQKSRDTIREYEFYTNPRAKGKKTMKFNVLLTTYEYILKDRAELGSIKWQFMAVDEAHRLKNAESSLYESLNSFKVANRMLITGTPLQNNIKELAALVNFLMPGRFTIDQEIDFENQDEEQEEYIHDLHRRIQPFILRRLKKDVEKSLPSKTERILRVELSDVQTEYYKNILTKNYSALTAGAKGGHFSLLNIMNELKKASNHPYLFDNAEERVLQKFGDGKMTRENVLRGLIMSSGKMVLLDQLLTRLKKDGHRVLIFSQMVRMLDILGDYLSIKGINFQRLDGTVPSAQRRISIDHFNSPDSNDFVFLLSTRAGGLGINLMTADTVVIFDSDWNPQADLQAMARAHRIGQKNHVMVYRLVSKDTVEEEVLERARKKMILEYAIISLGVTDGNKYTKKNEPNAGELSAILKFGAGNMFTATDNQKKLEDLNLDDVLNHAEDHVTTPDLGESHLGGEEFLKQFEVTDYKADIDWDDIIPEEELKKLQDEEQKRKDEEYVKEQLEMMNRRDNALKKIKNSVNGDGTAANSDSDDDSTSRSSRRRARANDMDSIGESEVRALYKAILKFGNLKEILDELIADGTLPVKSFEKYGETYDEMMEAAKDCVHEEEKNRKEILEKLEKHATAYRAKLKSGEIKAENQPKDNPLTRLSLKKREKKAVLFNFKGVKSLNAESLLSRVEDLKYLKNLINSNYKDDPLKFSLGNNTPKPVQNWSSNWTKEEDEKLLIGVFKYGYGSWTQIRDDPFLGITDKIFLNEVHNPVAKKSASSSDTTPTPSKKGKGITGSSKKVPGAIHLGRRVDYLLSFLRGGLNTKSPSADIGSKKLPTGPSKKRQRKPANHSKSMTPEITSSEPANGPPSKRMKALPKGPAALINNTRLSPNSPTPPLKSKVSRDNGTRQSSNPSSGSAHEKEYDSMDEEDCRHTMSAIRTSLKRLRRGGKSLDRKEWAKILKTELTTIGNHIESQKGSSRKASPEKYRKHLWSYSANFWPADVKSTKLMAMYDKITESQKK

Row | SMILES | Percent Effect [1] [%] | Percent Effect [2] [%] | Percent Effect [3] [%] | Percent Effect [4] [%] | Percent Effect (Trypanosoma cruzi) [%] | Percent Effect [5] [%] | Percent Effect [6] [%] | Percent Effect (Homo sapiens) [%] | Percent Effect [7] [%] | Percent Effect [8] [%] | Percent Effect [9] [%] | Percent Effect (N/A)
1 | Cc1nn(C)c(C)c1C1CCCN1CC(=O)Nc1ccncc1 (stereo unspecified) | -3.89 | -2.7 | -12 | -1.63 | -3.49 | 4.41 | -2.88 | 7.51 | -0.493 | -11.1 | 4.66 | 
2 | C[C@@H]1CN(C(=O)NC2CC2)C[C@]12CCN(c1ccsc1)C2=O | -4.11 | 5.33 | 8.07 | 0.822 | -4.13 | 2.1 | 2.56 | 8.5 | 4.25 | 11.5 | -3.74 | 
3 | CCc1cc(C)c(C(=O)N2CCCC2CC(=O)c2cnn(C)c2)o1 (stereo unspecified) | -1.93 | -1.27 | 169 | -0.655 | -1.13 | -1.5 | 7.03 | 7.3 | -1.04 | 0 | -4.62 | 
4 | CC(=O)N1CCC(Oc2ccc(C#N)cn2)CC1 | -4.01 | 8.22 | 1.71 | 12.9 | 2.94 | 7.27 | 4.44 | 11.1 | 4.3 | 12.5 | -5.65 | 
5 | Cc1cnn(CC2CCCN2C(=O)c2ccc3cc[nH]c3c2)c1 (stereo unspecified) | -1.42 | 1.27 | 3.59 | 1.53 | -1.33 | 1.5 | 2.4 | 13.8 | 0 | 5.06 | -8.72 | 
6 | Cc1occc1C(=O)N1CCC2(CC1)C(c1cnn(C)c1)CC(=O)N2C (stereo unspecified) | -5.4 | 13.5 | 6.87 | -12.9 | -4.59 | 1.59 |  | 15.9 | -11.9 | 7.69 | -4.17 | 11.5% and 13.8%
